Measured values taken from PubChem BioAssay (EPA / NIEHS).
The source made the active and inactive calls. Rule for the calls: active = hit-call score of the fitted dose curve at least 0.9, where 1 is the maximum; inactive = score below 0.9.

Experiment: ATG_Ets_CIS: Attagene CIS-FACTORIAL HepG2 Assay for human Erythroblast Transformation Specific (ETS) (AID 2282941)
Settings: HepG2 ETS cis-reporter transcription, actives raise or lower the signal
Method: ATG_CIS is a cell-based, multiplexed-readout assay that uses HepG2, a human liver cell line, with measurements taken at 24 hours after chemical dosing in a 24-well plate.ATG_Ets_CIS is one of 52 assay component(s) measured or calculated from the ATG_CIS assay. It is designed to make measurements of mRNA induction, a form of inducible reporter, as detected with fluorescence intensity signals by Reverse transcription polymerase chain reaction (RT-PCR) and Capillary electrophoresis technology.Data from the assay component ATG_Ets_CIS was analyzed into 1 assay endpoint. This assay endpoint, ATG_Ets_CIS, was analyzed with bidirectional fitting relative to DMSO as the negative control and baseline of activity. Using a type of inducible reporter, measures of mRNA for gain or loss-of-signal activity can be used to understand the reporter gene at the transcription factor-level as they relate to the gene ETS1. Furthermore, this assay endpoint can be referred to as a primary readout, because this assay has produced multiple assay endpoints where this one serves a reporter gene function. To generalize the intended target to other relatable targets, this assay endpoint is annotated to the dna binding intended target family, where the subfamily is winged helix-turn-helix.
Human liver HepG2 cells are transiently transfected with multiple reporter transcription units (MRTUs) in 6-well plates using FuGene 6 reagent (Roche; 3 ml FuGene/1 mg DNA). The MRTU constructs are regulated by a cis-regulating element (promoter). […] A major difference between the CIS and TRANS system is that in CIS activities of endogenous TFs are measured, whereas the TRANS assay evaluates changes in activities of exogenous, chimeric NR-Gal4 proteins. […] At the end of 24 hour incubation, total RNA was isolated using TriZol reagent (Invitrogen). The isolated RNA is then reverse-transcribed using oligo(dT) primer and Mo-MLV reverse transcriptase (Invitrogen) with DNAse I (Ambion) treatment for 30 min. The one-tenth of the produced cDNA was amplified by PCR using Taq DNA polymerase (Invitrogen) and two reporter sequence-specific primers. The PCR products were fluorescently labeled by primer extension with 6-arboxyfluorescein (6-FAM) 5'-labeled reporter sequence-specific primer (2 min at 95 C, 20 s at 68 C and 10 min at 72 C) and these products were digested with 5U of HpaI (New England Biolabs) for 2h at 37 C. The fragments were purified using Qiaquick PCR columns (Qiagen), analyzed on an ABI 3130xL genetic analyzer (Applied Biosystems) with peak positions identified by using a set of X-rhodamine (ROX)-labeled MapMarker1000 molecular weight standards (BioVentures). The raw capillary electrophoresis data was processed using Attagraph software (Attagene).

Compound	outcome	AC50
CCc1ccc(C=O)cc1	inactive	
CNC(=O)Oc1ccc2c(c1)[C@]1(C)CCN(C)[C@@H]1N2C	inactive	
N#Cc1nc(Cl)c(Cl)c(Cl)c1Cl		2250 nM (active)
COc1ccc(Cl)cc1C	inactive	
OC1C(O)C(O)C(O)C(O)C1O (stereo not given)	inactive	
CC1CC(OC(=O)c2ccccc2O)CC(C)(C)C1 (stereo not given)	inactive	
CO[Si](C)(OC)c1ccccc1	inactive	
CC(CN1c2ccccc2Sc2ccccc21)N(C)C (stereo not given)	inactive	
CCCCCNCCCCC	inactive	
CC(=O)[O][Al][O]C(C)=O	inactive	
CCCCCCOC(=O)CC	inactive	
CC(=O)OCc1ccc2c(c1)OCO2	inactive	
CC(C)c1ccc(C(C)C)cc1	inactive	
NCCNCCN	inactive	
CCC/C=C/C=O	inactive	
Cc1ccccc1C=O	inactive	
Nc1cc([N+](=O)[O-])ccc1Cl	inactive	
c1ccc2c(c1)c1cccc3ccc4cccc2c4c31	inactive	
CCCCCCCCCCCCCCCC(=O)O	inactive	
CC(C)[C@@H]1CC[C@@H](C)CC1=O	inactive	

Compound	outcome	AC50
O=C(COc1ccc(Cl)cc1)N1CCN(Cc2ccc3c(c2)OCO3)CC1	inactive	
CCCC(=O)C(C)=O	inactive	
Clc1ccc(Cl)c(Cl)c1Cl	inactive	
CCCCCCOC(=O)CCCCC	inactive	
CC(=O)Nc1ccc(C)cc1C	inactive	
CC(=O)Nc1ccc(CC(=O)O)cc1	inactive	
CC(C)(COC(=O)c1ccccc1)COC(=O)c1ccccc1	inactive	
CC(C)(C)NC(N)=O	inactive	
C=C(C)C(=O)Nc1ccc(Cl)c(Cl)c1	inactive	
CCCCCC(=O)OCCc1ccccc1	inactive	
CC(C)=CCO	inactive	
NC(N)=NC(=O)c1nc(Cl)c(N)nc1N	inactive	
ClCCCl	inactive	
C=C(C)C(=O)O	inactive	
CCCCCCCCCCN	inactive	
O=C(O)CCCCCCCCCCC(=O)O	inactive	
CCO[Si](CCCS)(OCC)OCC	inactive	
Cc1cccc(C)c1C	inactive	
CCCCCCCCCCCCCOS(=O)(=O)O	inactive	
Cc1cccc(C)c1[N+](=O)[O-]	inactive	
